{
  "source": "PubChem BioAssay (NCATS)",
  "note": "Results filed as inconclusive are left out. A call without a number means that no potency is given here. Active and inactive are the calls of the source. Calls follow the shape of the dose curve; as a rule, active = well fitted activation curve with a large enough effect; inconclusive = small, poorly fitted or top-dose-only effect; inactive = no such curve, though single readings can be large or run the other way. Potency is read from the fitted curve at half-maximal effect.",
  "data": [
    {"target": "Arylsulfatase A (Homo sapiens) (UniProt P15289)", "sequence (P15289 whole entry, looked up)": "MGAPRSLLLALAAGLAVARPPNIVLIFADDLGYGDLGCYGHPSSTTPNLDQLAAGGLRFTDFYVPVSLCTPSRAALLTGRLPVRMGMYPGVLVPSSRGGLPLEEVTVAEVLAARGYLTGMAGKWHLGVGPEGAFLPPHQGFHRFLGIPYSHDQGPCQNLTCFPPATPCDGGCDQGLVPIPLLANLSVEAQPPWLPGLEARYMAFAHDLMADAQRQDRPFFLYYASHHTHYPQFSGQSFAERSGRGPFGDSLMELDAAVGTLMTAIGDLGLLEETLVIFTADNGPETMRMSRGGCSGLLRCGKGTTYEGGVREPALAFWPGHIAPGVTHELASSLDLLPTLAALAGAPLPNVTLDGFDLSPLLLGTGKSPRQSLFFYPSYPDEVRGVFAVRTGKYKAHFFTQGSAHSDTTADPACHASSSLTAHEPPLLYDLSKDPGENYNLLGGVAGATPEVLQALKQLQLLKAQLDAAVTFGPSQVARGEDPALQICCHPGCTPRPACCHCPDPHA", "experiment": "qHTS screen for enhancers of Arylsulfatase A (ASA1): LOPAC Validation Assay (AID 720538)", "settings": "ASA enzyme activity, LOPAC qHTS enhancer assay; series mostly up to 57.5 µM", "summary_of_the_method": "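Enhancer assay in patient-derived MLD fibroblasts carrying ASA-I179S: 48 h compound exposure at 37 C, then 14 h room-temperature pNCS turnover (0.5 mM final) in lysis buffer. Read by fluorescence at 525/598 nm after NaOH stop.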", "values": [
      {"smiles": "CC(C)=CCOc1c2occc2cc2ccc(=O)oc12", "Potency": "inactive"},
      {"smiles": "CCC1(C2=NCCN2)Cc2ccccc2O1", "note": "(stereo not drawn)", "Potency": "inactive"},
      {"smiles": "c1ccc(C2CC2)c(OCC2=NCCN2)c1", "Potency": "inactive"},
      {"smiles": "Cc1ccc(S(=O)(=O)N[C@@H](CCCCN)C(=O)CCl)cc1", "Potency": "3.01 µM (active)"},
      {"smiles": "CC[C@@H](CO)NC(=O)[C@@H]1C=C2c3cccc4c3c(cn4C)C[C@H]2N(C)C1", "Potency": "inactive"},
      {"smiles": "C=C(C)[C@H]1Cc2c(ccc3c2O[C@@H]2COc4cc(OC)c(OC)cc4[C@@H]2C3=O)O1", "Potency": "inactive"},
      {"smiles": "Nc1ccncc1", "Potency": "inactive"},
      {"smiles": "COC[C@H]1OC(=O)c2coc3c2[C@@]1(C)C1=C(C3=O)C2CCC(=O)[C@@]2(C)C[C@H]1OC(C)=O", "note": "(stereo partly drawn)", "Potency": "inactive"},
      {"smiles": "O=c1[nH]c2ccccc2n1CCCN1CCC(n2c(=O)[nH]c3cc(Cl)ccc32)CC1", "Potency": "inactive"},
      {"smiles": "NN=C(N)N", "Potency": "inactive"},
      {"smiles": "C[C@@H]1O[C@@H](O[C@H]2C[C@@H](O)[C@]3(CO)[C@H]4[C@H](O)C[C@]5(C)[C@@H](C6=CC(=O)OC6)CC[C@]5(O)[C@@H]4CC[C@]3(O)C2)[C@H](O)[C@H](O)[C@H]1O", "Potency": "inactive"},
      {"smiles": "CC(=O)[C@H]1CC[C@H]2[C@@H]3CC[C@H]4C[C@H](O)CC[C@]4(C)[C@H]3C(=O)C[C@]12C", "Potency": "inactive"},
      {"smiles": "CCCN1CCC[C@@H]2Cc3nc(N)ncc3C[C@H]21", "Potency": "inactive"},
      {"smiles": "NCC1(CC(=O)O)CCCCC1", "Potency": "inactive"},
      {"smiles": "N#CC(C#N)=Cc1ccc(O)c(O)c1", "Potency": "inactive"},
      {"smiles": "NCC(O)c1ccc(O)cc1", "note": "(stereo not drawn)", "Potency": "inactive"},
      {"smiles": "NCC(CC(=O)O)c1ccc(Cl)cc1", "note": "(stereo not drawn)", "Potency": "inactive"},
      {"smiles": "COc1ccccc1N1CCNCC1", "Potency": "inactive"},
      {"smiles": "CCCN1CCC[C@@H]2Cc3[nH]ncc3C[C@H]21", "Potency": "inactive"},
      {"smiles": "CCCC(C)(COC(N)=O)COC(=O)NC(C)C", "note": "(stereo not drawn)", "Potency": "inactive"},
      {"smiles": "c1ccc2c(c1)OCC(C1=NCCN1)O2", "note": "(stereo not drawn)", "Potency": "inactive"},
      {"smiles": "Cc1cccc(C)c1NC(=O)CN1CCCC1=O", "Potency": "inactive"},
      {"smiles": "O=c1[nH]c2ccccc2n1C1CCN(CCCC(c2ccc(F)cc2)c2ccc(F)cc2)CC1", "Potency": "inactive"},
      {"smiles": "CC(CCc1ccccc1)NC(C)C(O)c1ccc(O)cc1", "note": "(stereo not drawn)", "Potency": "inactive"},
      {"smiles": "CC[C@@H](CO)NC(=O)[C@@H]1C=C2c3cccc4[nH]cc(c34)C[C@H]2N(C)C1", "Potency": "inactive"},
      {"smiles": "CNCC(O)c1ccc(O)cc1", "note": "(stereo not drawn)", "Potency": "inactive"},
      {"smiles": "O=C1NCN(c2ccccc2)C12CCN(CC1COc3ccccc3O1)CC2", "note": "(stereo not drawn)", "Potency": "3.01 µM (active)"},
      {"smiles": "CN1C[C@H](CNC(=O)OCc2ccccc2)C[C@@H]2c3cccc4c3c(cn4C)C[C@H]21", "Potency": "inactive"}
    ]}
  ]
}
